Screening results from PubChem.
D2 ag-1: human D2 receptor agonism in beta-arrestin assay | actives 0.084% (n = 360,000) | DiscoveRx PathHunter D2 beta-arrestin, luminescence, 90 min; 100% = 57 uM dopamine signal | P14416 | activation, % (concentration not given with the values); in the data active means activation above about 40%; inconclusive means between about 15% and that limit
Target sequence (P14416 whole entry, looked up): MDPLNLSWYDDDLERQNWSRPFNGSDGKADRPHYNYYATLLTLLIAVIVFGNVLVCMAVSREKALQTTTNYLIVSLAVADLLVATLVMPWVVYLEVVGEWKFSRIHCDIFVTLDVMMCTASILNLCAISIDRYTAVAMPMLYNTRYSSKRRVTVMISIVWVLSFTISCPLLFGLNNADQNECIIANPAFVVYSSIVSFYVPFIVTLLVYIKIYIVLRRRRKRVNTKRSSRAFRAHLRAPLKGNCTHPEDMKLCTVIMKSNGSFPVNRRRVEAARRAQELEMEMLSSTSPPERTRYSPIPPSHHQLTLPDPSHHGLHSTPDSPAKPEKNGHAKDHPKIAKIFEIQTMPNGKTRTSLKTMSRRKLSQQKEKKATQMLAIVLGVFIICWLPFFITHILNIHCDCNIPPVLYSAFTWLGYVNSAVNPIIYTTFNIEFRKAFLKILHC
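DiscoveRx PathHunter D2 beta-arrestin cells (2,100/well) attached overnight, then compound-stimulated 90 min at 37 C in HBSS/10 mM HEPES/0.1% Tween-20 buffer; beta-galactosidase complementation read by luminescence after 1 h at ambient temperature. Dopamine 57 uM final (EC100) as control.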
D2 PAM-1: positively modulates the human D2 dopamine receptor allosterically | potentiation, % at 10 µM | AID 485347 | HEK293 T-REx D2, calcium flux, EC20 dopamine potentiation | actives 0.34% (n = 340,000);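 active means potentiation over 3 SD above the plate norm, cut at about 30% in these data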; further: 0% is about no effect
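Calcium flux readout, no-wash dye, 1 read/s. Inducible HEK293 Trex D2 line, overnight 30 C. Compound alone 180 s (agonist flags), then EC20 dopamine, another 180 s to score potentiation.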
D2 PAM-2: potentiates the human D2 dopamine receptor allosterically | DiscoveRx D2 beta-arrestin cells, luminescence, 90 min; 100% = 57 uM dopamine signal | actives 0.23% (n = 360,000) | potentiation, % (no concentration beside the values) | P14416; in the data active means potentiation above about 50%; inconclusive means mostly about 30% to 49%
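PathHunter beta-arrestin assay in DiscoveRx D2 cells. Compounds were added with an EC20 of dopamine (50 nM final) for 90 min at 37 deg C. Luminescence was read 1 h after detection reagent, with 57 uM dopamine as the EC100 control.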
D2 antag: D2 dopamine receptor (human) antagonism | P14416 | HEK293 TREx D2 cells, calcium flux, dopamine EC80 | inhibition, % at 10 µM | actives 2% (n = 340,000); in the data active means inhibition above about 30%; inactive means below that, where a call was filed; further: 0% is about no effect
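Calcium flux kinetic readout in an inducible HEK293 TREx D2 line plated overnight at 30 C. After 180 s compound exposure, an EC80 dopamine challenge follows with another 180 s kinetic read to detect antagonism.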
D2 ag-2: D2 dopamine receptor (human) agonism; HEK293 T-REx D2 cells, calcium flux agonist mode; activation, % at 2 µM; actives 0.53% (n = 340,000); AID 485358;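 active means activation over 3 SD above normal in the single-dose calcium agonist read, cut at about 30% in these data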; further: 0% is about no effect
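In this primary screen, compounds producing a positive calcium signal within 180 s of addition to tetracycline-induced, force-coupled HEK293 Trex D2 cells are flagged; cells are dye-loaded with a no-wash calcium kit beforehand.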
D3 ag: confirmation of human D3 dopamine receptor agonists, beta-arrestin | actives 4% (n = 2,300) | Potency, µM (highest dose often 76.9 µM), without a hit: at the highest dose activation, most hits filed as activators | DiscoveRx D3 beta-arrestin cells, luminescence, 90 min | shares compounds with D2 ag-2;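 further: potency means the concentration at half of the fitted maximal effect; 100% = dopamine control response; nearly all actives have a fitted effect of over 70% in size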
D2 ag-3: counter-screen for D3 agonists: human D2 dopamine receptor agonism | shares compounds with D2 ag-2 | DiscoveRx PathHunter D2 beta-arrestin, luminescence, 90 min; response scale: percent relative to full dopamine signal | Potency, µM (titrated, usually from 76.9 µM), without a hit: top-dose activation, usual class: activators | actives 5.9% (n = 2,300) | AID 720507; further: potency means the concentration at half of the fitted maximal effect; % of control where 0% means no effect; nearly all actives have a fitted effect of over 70% in size
* hit, by the source's call; ? = inconclusive; . = no result shown; ! = not confirmed by another sample. Rows were chosen to be rich in hits. Some 2.4% of all compounds tested hit in one or more screens of this group. Unless noted, the call rests on the fitted dose curve; in most records, active means well fitted activation curve with a large enough effect; inconclusive means small, poorly fitted or top-dose-only effect; inactive means flat fitted curve, though single readings scatter.

SMILES | D2 ag-1 | D2 PAM-1 | D2 PAM-2 | D2 antag | D2 ag-2 | D3 ag | D2 ag-3
O=C(Nc1cccc(-c2nc3ccccc3s2)c1)c1ccc2c(c1)OCO2 | 0 | -10 | -13 | -7 | 1 | . | .
Cc1cc(C)cc(NC(=O)C(=O)NC(C)c2ccccc2)c1 (configuration not stated) | . | -1 | . | . | 0 | . | .
Cc1ccc(CN2C(=O)C3(c4ccccc42)N(c2cccc(C(F)(F)F)c2)C(=O)CS3(=O)=O)cc1 (configuration not stated) | . | -8 | . | . | . | . | .
O=C(CCCc1ccccc1)c1ccccc1 | -1 | 26 | -6 | -12 | 0 | . | .
Clc1cccc(-n2ncc3c(Nc4ccc5c(c4)OCCO5)ncnc32)c1 | . | 7 | . | . | -1 | . | .
Cc1coc2c(C)c3oc(=O)c(CCC(=O)N4CCCCC4)c(C)c3cc12 | . | -12 | . | . | . | . | .
CCN(C#N)c1nc(NC(C)C)nc(NC(C)(C)C)n1 | -4 | -15 | -3 | -6 | 40* | -10% | -2%
O=C(O)C1CCCCC1C(=O)N1CC=C(c2ccccc2)CC1 (configuration not stated) | ? | -12 | -16 | -1 | 34* | -13% | 6%
COC(=O)C1CCN(Cc2cn(-c3ccccc3)nc2-c2ccc3c(c2)OCO3)CC1 | -2 | -20 | -15 | 82* | 41* | -3% | 1%
COc1cc(C(C)=O)ccc1OCC(O)CN1CCN(c2ccccc2)CC1 (configuration not stated) | 46* | -27 | 9 | 85* | 85* | ? | ?
O=C(C1=C(O)/C(=C/c2ccc(O)cc2)CCC1)C(F)(F)F | -7 | 2 | -11 | 23 | 1 | -21% | -4%
Cc1c(NC2=C(Cl)C(=O)N(c3ccccc3Cl)C2=O)c(=O)n(-c2ccccc2)n1C | 0 | -19 | -6 | -4 | 44* | -5% | -4%
O=S(=O)(Nc1ccc(F)cc1F)c1ccc(-n2cccn2)cc1 | . | 0 | . | . | 0 | . | .
CCOC(=O)N1CCC(NC(=O)CCS(=O)(=O)c2ccc3c(c2)CCN3C(=O)CC)CC1 | ? | -21 | 4 | 73* | 66* | 12% | ?
OCCN1CCN(c2nc(NCc3ccco3)c3ccccc3n2)CC1 | -2 | -25 | -16 | 28 | 0 | . | .
CCCCNC(=O)CCn1c(=O)c2cccn2c2cccnc21 | . | 4 | . | . | 1 | . | .
CC1CCCN(CCCNC(=O)C2CCCN(c3ncnc4c3nc3n4CCCCC3)C2)C1 (configuration not stated) | -2 | -2 | -17 | -3 | 0 | . | .
COc1ccc(OC)c(CNc2ncnc3onc(-c4ccc(Cl)cc4)c23)c1 | . | -4 | . | . | -1 | . | .
O=C(CCN1CCCCCC1)Nc1cccc(F)c1 | -3 | -20 | -18 | -7 | 0 | . | .
O=C1C2CCCN2C(=O)N1CCN1CCN(c2ccccc2)CC1 (configuration not stated) | 3 | 2 | -23 | 71* | 42* | -17% | 3%
O=C(NCCCN1CCN(c2cccc(Cl)c2)CC1)c1nc(-c2ccncc2)no1 | 9 | -36 | -15 | 82* | 69* | 4% | 21%
COc1ccc2occ(C(C)=O)c2c1 | 2 | -8 | -11 | 11 | 1 | . | .
O=C(CN1CCCC1)Nc1cc(C(F)(F)F)cc(C(F)(F)F)c1 | 3 | -21 | -10 | 24 | 51* | -17% | 19%
COc1ccc(/C(N)=N/OC(=O)c2cccs2)cc1 | 9 | 3 | 7 | 2 | 1 | . | .
CC(C)(C)c1ccc(C(=O)N2CCN(CCNC(=O)C(=O)NCc3ccc(Cl)cc3)CC2)cc1 | -2 | 4 | 5 | 27 | 0 | 2% | 15%
COc1ccc(N(CC(=O)NCCc2ccc(C)cc2)S(=O)(=O)c2c(C)noc2C)cc1 | 4 | -7 | 19 | 1 | 0 | . | .
